Source: PubChem BioAssay
Entries with a potency or affinity are not part of this list. Inconclusive results are not listed. Activity calls are given as the source filed them. Unless noted, the rule behind the calls is not given here.

Experiments:
[1] = RMG-1 ovarian cancer cell viability loss – cherry-pick, dose response (AID 687029;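 active = signal drop whose fitted half-maximal concentration is at most twice the top valid dose, in every test run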;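 note: cells exposed to compound for 96 hours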)
[2] = IOSE-T80 viability loss, PAX8-independent line – cell-based, cherry-pick, selectivity assay for PAX8 inhibitor project, dose response (AID 687032;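 active = fitted half-maximal concentration for viability loss no higher than twice the top valid dose, in every repeat run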;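 note: cells exposed to compound for 96 h before reading; 0% = neutral control wells and -100% = 2 µM mitoxantrone kill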)
[3] = CMV-driven luciferase expression suppression in HEK293 – cell-based, luminescence, dry powder, counter-screen for Pax8 inhibitor project, dose response (AID 743020;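 active = signal-lowering compounds whose fitted half-maximal concentration is at or below twice the top tested dose in every run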;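 note: HEK293 cells stably expressing the CMV luciferase reporter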)
[4] = general cell-killing toxicity readout – plate reader, dry powder samples, cytotoxicity control for PAX8 inhibitor project, dose response (AID 743021)
[5] = IGROV1 cell killing – plate reader, dry powder samples, PAX8 inhibitor project, dose response (AID 743043);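 note: more negative means fewer viable cells or more cytotoxicity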
[6] = OVCAR-3 cell viability loss – plate reader, dry powder samples, PAX8 inhibitor project, dose response (AID 743044); details: max activity: at 35 µM, stronger effect = lower value unless noted
[7] = toxicity toward immortalized ovarian surface epithelium – cell-based, plate reader, dry powder samples, cytotoxicity control for PAX8 inhibitor project, dose response (AID 743045);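 note: 0% = neutral control median and -100% = positive control median; more negative values mean more cell killing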
[8] = A2780 cell killing – plate reader, dry powder samples, cytotoxicity control, dose response (AID 743046);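 note: 0% = neutral control wells and -100% = cytotoxic reference compound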
[9] = OVCAR8 cell viability loss – plate reader, dry powder samples, PAX8 project, dose response (AID 743197)

Measured: max activity

C[C@H](CO)N1C[C@H](C)[C@H](CN(C)Cc2ccc(Cl)c(Cl)c2)Oc2c(NS(=O)(=O)c3ccc(Cl)cc3)cccc2C1=O
inactive: [1] | [2] | [3] | [4] | [5] | [6] 53.6% | [7] | [8] | [9]

C[C@@H]1CN([C@@H](C)CO)C(=O)c2cc(NC(=O)Nc3ccc4c(c3)OCO4)ccc2O[C@@H]1CN(C)C(=O)Nc1ccc(C(F)(F)F)cc1
inactive: [1] | [2] | [3] | [4] | [5] | [6] 51.3% [at 0.26 µM, stronger effect = lower value] | [7] | [8] | [9]

C[C@@H]1CN([C@@H](C)CO)C(=O)c2cc(NS(=O)(=O)c3ccccc3)ccc2O[C@@H](C)CCCCO[C@@H]1CN(C)Cc1ccc(C(F)(F)F)cc1
inactive: [1] | [2] | [3] | [4] | [5] | [6] -5.59% | [7] | [8] | [9]

C[C@@H]1CCCCO[C@@H](CN(C)S(=O)(=O)c2ccc(Cl)cc2)[C@H](C)CN([C@@H](C)CO)C(=O)c2cc(NS(=O)(=O)c3ccc(Cl)cc3)ccc2O1
inactive: [1] | [2] | [3] | [4] | [5] | [6] -34.3% [at 16 µM, stronger effect = lower value] | [7] | [8] | [9]

C[C@@H]1CCCCO[C@@H](CN(C)Cc2ccccc2)[C@@H](C)CN([C@H](C)CO)C(=O)c2cc(NC(=O)Nc3ccc(C(F)(F)F)cc3)ccc2O1
inactive: [1] | [2] | [3] | [4] | [5] | [6] -13.2% | [7] | [8] | [9]

C[C@@H]1CN([C@@H](C)CO)C(=O)c2cc(N(C)C)ccc2O[C@@H]1CN(C)Cc1ccc(Oc2ccccc2)cc1
inactive: [1] | [2] | [3] | [4] | [5] | [6] -18.3% | [7] | [8] | [9]

C[C@@H]1CCCCO[C@H](CN(C)Cc2ccc(C(F)(F)F)cc2)[C@H](C)CN([C@H](C)CO)C(=O)c2cc(NC(=O)Nc3ccc(F)cc3)ccc2O1
inactive: [1] | [2] | [3] | [4] | [5] | [6] 10.2% [at 1 µM, stronger effect = lower value] | [7] | [8] | [9]

C[C@@H]1CCCCO[C@@H](CN(C)CC2CCCCC2)[C@@H](C)CN([C@@H](C)CO)C(=O)c2cc(NC(=O)Nc3ccc(C(F)(F)F)cc3)ccc2O1
inactive: [1] | [2] | [3] | [4] | [5] | [6] 17.1% [at 0.5 µM, stronger effect = lower value] | [7] | [8] | [9]

Cc1ccc(S(=O)(=O)N(C)C[C@H]2OCCCC[C@@H](C)Oc3ccc(NS(=O)(=O)c4ccc(F)cc4)cc3C(=O)N([C@@H](C)CO)C[C@H]2C)cc1
inactive: [1] | [2] | [3] | [4] | [5] | [6] -18.9% [at 0.5 µM, stronger effect = lower value] | [7] | [8] | [9]

C[C@@H]1CCCCO[C@H](CN(C)C)[C@H](C)CN([C@H](C)CO)C(=O)c2cc(NC(=O)Nc3cccc4ccccc34)ccc2O1
inactive: [1] | [2] | [3] | [4] | [5] | [6] 24.8% [at 4.2 µM, stronger effect = lower value] | [7] | [8] | [9]

Cc1cccc(S(=O)(=O)N2CC[C@@H]3[C@H](CO)Nc4ccc(C5=CCCCC5)cc4[C@@H]32)c1
inactive: [1] | [2] | [3] | [4] | [5] | [6] 25.1% [at 1.1 µM, stronger effect = lower value] | [7] | [8] | [9]

C[C@@H]1CCCCO[C@H](CN(C)C(=O)Nc2ccc(C(F)(F)F)cc2)[C@@H](C)CN([C@@H](C)CO)C(=O)c2cc(NS(=O)(=O)c3cccs3)ccc2O1
inactive: [1] | [2] | [3] | [4] | [5] | [6] -19.5% [at 4.2 µM, stronger effect = lower value] | [7] | [8] | [9]

C[C@@H]1CCCCO[C@@H](CN(C)C(=O)Cc2ccccc2)[C@@H](C)CN([C@@H](C)CO)C(=O)c2cc(NC(=O)Nc3ccc(C(F)(F)F)cc3)ccc2O1
inactive: [1] | [2] | [3] | [4] | [5] | [6] -12.2% [at 16 µM, stronger effect = lower value] | [7] | [8] | [9]

C[C@@H]1CN([C@H](C)CO)C(=O)Cc2cc(NC(=O)Cc3ccccc3)ccc2O[C@@H]1CN(C)Cc1ccc(C(F)(F)F)cc1
inactive: [1] | [2] | [3] | [4] | [5] | [6] -9.67% [at 0.26 µM, stronger effect = lower value] | [7] | [8] | [9]

C[C@H]1CN([C@@H](C)CO)C(=O)c2cccc(NC(=O)Nc3ccc(F)cc3)c2O[C@H]1CN(C)C(=O)Nc1ccc(C(F)(F)F)cc1
inactive: [1] | [2] | [3] | [4] | [5] | [6] 10.2% [at 0.26 µM, stronger effect = lower value] | [7] | [8] | [9]

C[C@@H]1CN([C@H](C)CO)C(=O)c2cc(NC(=O)Nc3ccc(C(F)(F)F)cc3)ccc2O[C@@H](C)CCCCO[C@H]1CN(C)C(=O)Nc1ccc(F)cc1
inactive: [1] | [2] | [3] | [4] | [5] | [6] -1.73% | [7] | [8] | [9]

C[C@H](CO)N1C[C@H](C)[C@@H](CN(C)C(=O)Nc2ccc(F)cc2)OCc2ccccc2-c2c(n(C)c3ccccc23)C1=O
inactive: [1] | [2] | [3] | [4] | [5] | [6] 31.5% | [7] | [8] | [9]

C[C@H](CO)N1C[C@H](C)[C@H](CN(C)Cc2ccc(Cl)c(Cl)c2)OCCCC[C@H](C)Oc2ccc(NC(=O)NC3CCCCC3)cc2C1=O
inactive: [1] | [2] | [3] | [4] | [5] | [6] -2.95% | [7] | [8] | [9]

C[C@H]1CCCCO[C@@H](CN(C)Cc2ccc(C(F)(F)F)cc2)[C@@H](C)CN([C@@H](C)CO)C(=O)c2cc(NS(=O)(=O)c3cccs3)ccc2O1
inactive: [1] | [2] | [3] | [4] | [5] | [6] -8.06% [at 4.2 µM, stronger effect = lower value] | [7] | [8] | [9]

C[C@@H]1CN([C@H](C)CO)C(=O)Cc2cc(NC(=O)Nc3ccc(F)cc3)ccc2O[C@@H]1CN(C)Cc1ccc(Cl)c(Cl)c1
inactive: [1] | [2] | [3] | [4] | [5] | [6] 27.5% | [7] | [8] | [9]

C[C@H](CO)N1C[C@H](C)[C@@H](CN(C)Cc2ccc(Cl)c(Cl)c2)OCCCC[C@H](C)Oc2ccc(NC(=O)Nc3ccc(C(F)(F)F)cc3)cc2C1=O
inactive: [1] | [2] | [3] | [4] | [5] | [6] 35.5% [at 2.1 µM, stronger effect = lower value] | [7] | [8] | [9]

O=C(C[C@H]1CC[C@H]2[C@@H](COC[C@@H](O)CN2Cc2ccc(F)cc2)O1)NCc1ccccc1Cl
inactive: [1] | [2] | [3] | [4] | [5] | [6] -7.1% | [7] | [8] | [9]

O=C(C[C@@H]1CC[C@@H]2[C@H](COC[C@H](O)CN2S(=O)(=O)c2cccc(Cl)c2)O1)Nc1ccc(-c2ccccc2)cc1
inactive: [1] | [2] | [3] | [4] | [5] | [6] -18.5% | [7] | [8] | [9]

C[C@@H]1CN([C@H](C)CO)C(=O)c2cc(NC(=O)Nc3ccc(C(F)(F)F)cc3)ccc2O[C@@H](C)CCCCO[C@H]1CN(C)Cc1ccc(Cl)c(Cl)c1
inactive: [1] | [2] | [3] | [4] | [5] | [6] 8.01% [at 8 µM, stronger effect = lower value] | [7] | [8] | [9]

C[C@@H]1CCCCO[C@@H](CN(C)Cc2ccc(Cl)c(Cl)c2)[C@H](C)CN([C@H](C)CO)C(=O)c2cc(NS(=O)(=O)c3ccccc3)ccc2O1
inactive: [1] | [2] | [3] | [4] | [5] | [6] 8.76% [at 1.95 µM, stronger effect = lower value] | [7] | [8] | [9]

C[C@H](CO)N1C[C@H](C)[C@H](CN(C)C(=O)NC2CCCCC2)Oc2cc(C#Cc3cccc(F)c3)ccc2S1(=O)=O
inactive: [1] | [2] | [3] | [4] | [5] | [6] 16.5% [at 0.5 µM, stronger effect = lower value] | [7] | [8] | [9]

C[C@@H]1CN([C@@H](C)CO)C(=O)c2cc(NC(=O)NC3CCCCC3)ccc2O[C@@H](C)CCCCO[C@H]1CN(C)Cc1ccc(C(F)(F)F)cc1
inactive: [1] | [2] | [3] | [4] | [5] | [6] -25.9% | [7] | [8] | [9]

Cc1ccc(S(=O)(=O)Nc2ccc3c(c2)C(=O)N([C@@H](C)CO)C[C@H](C)[C@@H](CN(C)C(=O)Nc2ccc(C(F)(F)F)cc2)OCCCC[C@H](C)O3)cc1
inactive: [1] | [2] | [3] | [4] | [5] | [6] -5.62% | [7] | [8] | [9]

CN1c2ccc(-c3ccc(C#N)cc3)cc2[C@@H]2[C@@H](CCN2C(=O)NC2CCCCC2)[C@@H]1CO
inactive: [1] | [2] | [3] | [4] | [5] | [6] -6.17% [at 4.2 µM, stronger effect = lower value] | [7] | [8] | [9]
